A selection: hits, their analogues and other compounds. The true share with any hit is near 3.9%.
GDH-TPI counter: GDH-TPI coupled enzyme inhibition counter-screen | GDH-TPI coupled enzyme counterscreen, NADH absorbance | inhibition, % at 4.8 µM | hit rate 1.2% among 360,000 | AID 588335;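 further: 0% = DMSO wells and 100% = wells lacking the enzyme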
BH1578 lux ind: inducers of Vibrio cholerae quorum light production without autoinducers | V. cholerae BH1578 lux reporter, luminescence, 6 h | activation, % at 18.7 µM | hit rate 0.16% among 350,000 | AID 588436; in the data active means activation mostly above about 9.7%, no sharp cut-off
CCHF vOTU inh: CCHFV vOTU protease inhibition | hit rate 0.55% among 370,000 | Pep-AMC fluorescence | AID 651958 | inhibition, % at 11.5 µM; further: 0% = vehicle wells with enzyme and 100% = no enzyme wells
Mtb FBA inh: inhibitors of M. tuberculosis fructose-bisphosphate aldolase; inhibition, % at 1 µM; hit rate 2.3% among 360,000; purified M. tuberculosis FBA, fluorescence read-out; P9WQA3; in the data active means inhibition above about 27%;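 further: 0% = vehicle and 100% = reference inhibitor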
Target sequence (P9WQA3 whole entry, looked up): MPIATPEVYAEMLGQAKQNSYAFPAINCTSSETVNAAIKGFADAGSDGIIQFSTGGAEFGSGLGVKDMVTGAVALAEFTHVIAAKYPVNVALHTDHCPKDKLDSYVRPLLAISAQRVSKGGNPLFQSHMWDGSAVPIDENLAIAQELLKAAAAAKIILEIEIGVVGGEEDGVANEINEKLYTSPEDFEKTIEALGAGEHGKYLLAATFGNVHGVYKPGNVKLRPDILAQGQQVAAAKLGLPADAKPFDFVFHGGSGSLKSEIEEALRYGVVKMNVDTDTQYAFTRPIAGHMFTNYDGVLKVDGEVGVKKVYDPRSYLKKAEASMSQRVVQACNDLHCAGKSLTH
* = called active by the depositor. Unless noted, no stated cut-off is given here; in the data, active means inhibition above about 30%; inactive means the rest.

For CC(=O)c1ccc2c(c1)C1C=CCC1C(C(=O)O)N2 (stereo not drawn) the results were GDH-TPI counter 8.2, BH1578 lux ind -0.2, CCHF vOTU inh 49.8* and Mtb FBA inh -14.1.
For CCC1CCC2(CC1)SCC(=O)N2c1ccccc1 (stereo not drawn) the results were GDH-TPI counter 22.8, BH1578 lux ind -0.5, CCHF vOTU inh -12.2 and Mtb FBA inh -0.1.
Screening CCN(CC)c1nc2c(C)cccn2c(=O)c1C=C1C(=O)NC(=O)NC1=O returned GDH-TPI counter 3.0, BH1578 lux ind inactive, CCHF vOTU inh -2.7 and Mtb FBA inh 2.5.
Screening C=CCn1c(O)c(N=NC(=O)C(O)c2ccccc2)c2ccccc21 (stereo not drawn) returned GDH-TPI counter 38.8*, BH1578 lux ind -0.9, CCHF vOTU inh 12.5 and Mtb FBA inh 3.0.
Screening CCN(CC)CCOC(=O)/C=C/c1ccccc1 returned GDH-TPI counter 3.4, BH1578 lux ind -0.4, CCHF vOTU inh -2.4 and Mtb FBA inh 0.1.
`O=C(NCC(=O)N1CCN(S(=O)(=O)c2ccccc2C(F)(F)F)CC1)c1sc2ccccc2c1Cl` gave GDH-TPI counter 0.0, BH1578 lux ind inactive, CCHF vOTU inh 2.0 and Mtb FBA inh 3.0.
C/C(=N\N=C(N)N)c1cc(Cl)ccc1Cl was read as GDH-TPI counter -8.6, BH1578 lux ind -0.3, CCHF vOTU inh 3.2 and Mtb FBA inh -1.9.
For Cc1ccc(-c2cc(C(=O)N3CC(C)CC(C)C3)c3ccccc3n2)o1 (stereo not drawn) the results were GDH-TPI counter 3.0, BH1578 lux ind -0.2, CCHF vOTU inh -25.2 and Mtb FBA inh 24.4.
For COc1cc(C2Nc3ccc4ccccc4c3C3=C2C(=O)CC(C)(C)C3)ccc1OCC(=O)O (stereo not drawn) the results were GDH-TPI counter 1.5, BH1578 lux ind -0.1, CCHF vOTU inh -204.6 and Mtb FBA inh 121.3*.
Screening Cc1ccc(C(C(=O)NCC2CCCO2)N(C(=O)c2snc(C(N)=O)c2N)c2ccc(F)cc2)o1 (stereo not drawn) returned GDH-TPI counter 5.5, BH1578 lux ind -0.2, CCHF vOTU inh -2.4 and Mtb FBA inh 9.1.
`Cc1ccccc1C(=O)Nc1ccc(S(=O)(=O)N2CCOCC2)cc1` gave GDH-TPI counter -3.5, BH1578 lux ind inactive and Mtb FBA inh -0.3.
`O=C(Nc1cc2nn(-c3ccccc3)nc2cc1Cl)c1ccco1` gave GDH-TPI counter 38.1*, BH1578 lux ind -1.4, CCHF vOTU inh 0.1 and Mtb FBA inh 9.4.
O=C(O)c1cc(=O)[nH]c2ccccc12 was read as GDH-TPI counter 13.7, BH1578 lux ind -0.8, CCHF vOTU inh -7.1 and Mtb FBA inh 12.3.
Screening CN1CCSc2ccc(C(=O)NCc3cccc(F)c3)cc21 returned GDH-TPI counter 0.5, BH1578 lux ind 1.8, CCHF vOTU inh -98.3 and Mtb FBA inh 113.0*.
Screening O=C(/C=C\Nc1ccc(Br)cc1)c1cccnc1 returned GDH-TPI counter 34.9*, BH1578 lux ind -0.1, CCHF vOTU inh 10.9 and Mtb FBA inh -5.9.
CCOC(=O)c1cnn2c(C(F)(F)F)cc(-c3ccccc3)nc12 was read as GDH-TPI counter 15.1, BH1578 lux ind -3.6, CCHF vOTU inh -11.3 and Mtb FBA inh 15.2.
Screening CN1C(=O)C2(N=c3ccccc3=N2)c2ccccc21 returned GDH-TPI counter 19.1, BH1578 lux ind -0.2 and Mtb FBA inh 30.1*.
For Oc1cc(O)cc(-c2cc3ccc(O)cc3o2)c1 the results were GDH-TPI counter 0.0, BH1578 lux ind 0.5, CCHF vOTU inh -82.7 and Mtb FBA inh 177.0*.
COc1cccc(C(=O)COc2ccc3ccc(=O)oc3c2)c1 was read as GDH-TPI counter 5.0, BH1578 lux ind 0.2, CCHF vOTU inh -5.4 and Mtb FBA inh 5.0.
COc1ccc2c(c1)c(C(=O)OCCN(C)C)c(C)n2C was read as GDH-TPI counter -1.2, BH1578 lux ind -0.2, CCHF vOTU inh -0.4 and Mtb FBA inh -4.1.
Screening COc1ccc(NCC(=O)Nc2cc(S(=O)(=O)N3CCOCC3)ccc2N2CCOCC2)c(OC)c1 returned GDH-TPI counter 14.2, BH1578 lux ind -0.2, CCHF vOTU inh 0.4 and Mtb FBA inh 2.0.
For Cc1cc(-c2nc3cccnc3s2)ccc1NS(=O)(=O)c1cccs1 the results were GDH-TPI counter 41.9*, BH1578 lux ind -0.6, CCHF vOTU inh -284.5 and Mtb FBA inh active.
`COC(=O)c1cn(NC(=O)c2cccc(OC)c2)c(=O)c2ccccc12` gave GDH-TPI counter 19.6, BH1578 lux ind -0.6, CCHF vOTU inh -12.9 and Mtb FBA inh -1.2.
For CCc1cc(=O)oc2c3c(cc(OCC(=O)NC4CC4)c12)OC(C)(C)CC3 the results were GDH-TPI counter 18.6, BH1578 lux ind -0.3, CCHF vOTU inh -154.5 and Mtb FBA inh active.
`CC1(C(=O)NS(=O)(=O)c2ccccc2Cl)CCN1C(=O)c1ccccc1CCc1ccccc1` (stereo not drawn) gave GDH-TPI counter 2.6, BH1578 lux ind -3.0, CCHF vOTU inh 7.6 and Mtb FBA inh -2.2.

Source: PubChem BioAssay
